The text below walks through data of PubChem BioAssay (Tox21).

Inconclusive results are not listed. A structure can be active in one record and inactive in another. The source made the active and inactive calls. Unless noted, the call rests on the fitted dose curve; in most records, active means well fitted curve in the direction sought with a large enough effect in the repeat runs; inconclusive means weak or mixed curves; inactive means no such curve, though single readings can be large; an effect the other way counts as inactive or inconclusive.

A short description of experiment [1]: qHTS assay to identify small molecule antagonists of the sonic hedgehog signaling (Shh) pathway (AID 1259369; calls by dose curve; further: nearly all actives have a fitted effect of over 45% in size; further: potency means the concentration at half of the fitted maximal effect). Summed up: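 Screening used 3T3Gli1-Luc cells at 2,000 per well, compounds delivered in DMSO, and conditioned medium as agonist stimulus; plates incubated 24hr at 37 C and 5% CO2 before a 30min luciferase step.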
Experiment [2] concerns the target Estrogen receptor beta (Homo sapiens) (UniProt Q92731). Description: qHTS assay to identify small molecule agonists of the estrogen receptor beta (ER-beta) signaling pathway (AID 1259377; active means well fitted activation curve with a large enough effect in the signal ratio in the repeat runs, not every such curve was filed as active; the % refers to the signal ratio). A digest of the protocol:
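Ratiometric beta-lactamase FRET read-out came after 2 h substrate loading at room temperature. It followed 16 h compound treatment at 37C of GripTite HEK293T cells carrying a UAS-bla reporter, plated in 2% charcoal-stripped FBS medium.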
(In general: Quantitative high-throughput screening tests each substance at several concentrations.)

For experiment [3] the target is unchanged. The experiment in a line: qHTS assay to identify small molecule antagonists of the estrogen receptor beta (ER-beta) signaling pathway (AID 1259378; active means well fitted inhibition curve with a large enough effect in the signal ratio in the repeat runs, not every such curve was filed as active; the % refers to the signal ratio; further: potency means the concentration at half of the fitted maximal effect). Summed up:
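ER-beta-UAS-bla HEK293T cells in 2% charcoal-stripped FBS medium treated with compound plus 1nM final 17-beta-estradiol for 16 hr at 37C. Beta-lactamase reporter read by FRET substrate fluorescence after 2 hours at room temperature.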

Experiment [4] can be described thus: qHTS assay to identify small molecule agonists of the androgen receptor (AR) signaling pathway in the presence of an antagonist - cell viability counter screen (AID 1259379).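 Further: MDA-kb2 human breast cancer cells carrying an MMTV luciferase reporter; series mostly up to about 92 µM; nearly all actives have a fitted effect of over 25% in size.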 Summed up: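 In MDA-kb2 cells (human breast carcinoma, MMTV-luciferase), compounds at 15 concentrations plus 3.0uM nilutamide; 16 hr, 37C, 0% CO2; CellTiter-Fluor fluorescence read for viability.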

Experiment [5] is described as follows: qHTS assay to identify small molecule antagonists of the estrogen receptor beta (ER-beta) signaling pathway - cell viability counter screen (AID 1259382). Further: series mostly up to about 92 µM; nearly all actives have a fitted effect of over 55% in size. Summed up: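 Tox21 10K library tested in qHTS format on ER-beta-bla HEK293T cells stimulated with 1nM E2; 16 hr treatment at 37C. Same-well CellTiter-Glo luminescence served as the cell viability measure.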

The target of experiment [6] is Estrogen receptor (Homo sapiens) (UniProt P03372). Description: qHTS assay to identify small molecule agonists of the estrogen receptor alpha (ER-alpha) signaling pathway in the presence of an antagonist (AID 1259383; calls by dose curve; further: nearly all actives have a fitted effect of over 15% in size; further: potency means the concentration at half of the fitted maximal effect; on activation: top concentration of the series differs between compounds). A digest of the protocol: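 In VM7Luc4E2 cells, 4,000 per well, compounds at 15 concentrations were co-incubated 22hr at 37C with 10.0nM final ICI-182,780. Luminescence from the stably transfected 4×ERE-luciferase reporter was recorded 30min after ONE-Glo addition.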
Estrogen receptor (Homo sapiens), sequence (P03372 whole entry, looked up): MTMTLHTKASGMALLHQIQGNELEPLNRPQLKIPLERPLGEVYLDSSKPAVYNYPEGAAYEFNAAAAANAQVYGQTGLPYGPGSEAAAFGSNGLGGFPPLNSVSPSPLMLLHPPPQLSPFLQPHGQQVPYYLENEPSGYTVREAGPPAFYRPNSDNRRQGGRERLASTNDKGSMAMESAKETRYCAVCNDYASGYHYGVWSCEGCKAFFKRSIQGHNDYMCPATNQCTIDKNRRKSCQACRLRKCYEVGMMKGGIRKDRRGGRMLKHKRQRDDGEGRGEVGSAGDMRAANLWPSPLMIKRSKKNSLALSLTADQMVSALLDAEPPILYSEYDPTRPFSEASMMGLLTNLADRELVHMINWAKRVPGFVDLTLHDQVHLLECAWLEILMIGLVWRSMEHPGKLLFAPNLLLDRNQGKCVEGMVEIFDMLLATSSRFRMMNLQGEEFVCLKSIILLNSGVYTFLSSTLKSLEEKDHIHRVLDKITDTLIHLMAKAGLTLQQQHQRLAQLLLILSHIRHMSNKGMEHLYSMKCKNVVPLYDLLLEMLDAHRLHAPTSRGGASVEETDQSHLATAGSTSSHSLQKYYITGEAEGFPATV

The nature of experiment [7]: qHTS assay to identify small molecule agonists or antagonists of the thyroid stimulating hormone receptor (TSHR) signaling pathway - wild type cell line counter screen (AID 1259384; calls by dose curve). Summed up:
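Wild-type Hek293 cells, 800/well, 18 h at 37C, then compound with Ro20-1724 for 30 min RT. cAMP by HTRF (cAMP-d2/anti-cAMP cryptate), 1 h RT, fluorescence read. 15 concentrations, triplicates.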

The target in experiment [8] is Thyrotropin receptor (Homo sapiens) (UniProt P16473). The experiment in a line: qHTS assay to identify small molecule antagonists of the thyroid stimulating hormone receptor (TSHR) signaling pathway (AID 1259385; calls by dose curve; further: nearly all actives have a fitted effect of over 20% in size). Summed up: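 TSHR-HEK293 cells (800/well) plated 18 h, then compounds with Ro20-1724 and TSH at 1.5 ng/mL final, 30 min at room temperature. cAMP quantified by HTRF (cAMP-d2/anti-cAMP-cryptate, 1 h); 15 concentrations in triplicate.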
Thyrotropin receptor (Homo sapiens), sequence (P16473 whole entry, looked up): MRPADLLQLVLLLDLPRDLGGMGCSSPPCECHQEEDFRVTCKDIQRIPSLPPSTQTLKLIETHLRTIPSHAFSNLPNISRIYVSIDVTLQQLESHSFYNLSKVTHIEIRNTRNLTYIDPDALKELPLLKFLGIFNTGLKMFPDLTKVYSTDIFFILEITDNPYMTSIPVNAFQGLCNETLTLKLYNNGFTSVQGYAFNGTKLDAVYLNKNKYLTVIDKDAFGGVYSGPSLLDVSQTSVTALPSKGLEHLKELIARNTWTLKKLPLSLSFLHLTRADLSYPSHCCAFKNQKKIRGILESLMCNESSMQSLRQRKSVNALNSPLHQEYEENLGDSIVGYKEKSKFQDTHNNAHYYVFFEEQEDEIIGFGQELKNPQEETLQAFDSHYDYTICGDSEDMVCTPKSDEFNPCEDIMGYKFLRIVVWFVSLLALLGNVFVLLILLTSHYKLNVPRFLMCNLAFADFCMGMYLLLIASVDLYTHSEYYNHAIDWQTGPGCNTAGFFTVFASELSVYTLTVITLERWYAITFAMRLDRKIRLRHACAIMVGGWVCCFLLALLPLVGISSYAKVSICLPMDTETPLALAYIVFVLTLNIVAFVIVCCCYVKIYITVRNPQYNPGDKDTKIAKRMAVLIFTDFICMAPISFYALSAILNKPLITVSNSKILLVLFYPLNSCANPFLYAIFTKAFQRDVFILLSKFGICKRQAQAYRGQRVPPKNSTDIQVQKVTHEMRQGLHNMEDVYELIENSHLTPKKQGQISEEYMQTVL

In experiment [9] the target is Progesterone receptor (Homo sapiens) (UniProt P06401). The experiment in a line: qHTS assay to identify small molecule agonists of the progesterone receptor (PR) signaling pathway (AID 1346784; calls by dose curve; further: nearly all actives have a fitted effect of over 30% in size). Summed up:
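Agonist qHTS: compounds pinned onto 3,000 PR-UAS-bla HEK 293T cells per well in charcoal-stripped serum medium, 16hr at 37C, then beta-lactamase activity measured by LiveBLAzer FRET fluorescence after 2 hours at room temperature.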

For experiment [10] the target is unchanged. Description: qHTS assay to identify small molecule antagonists of the progesterone receptor (PR) signaling pathway (AID 1346795; active means well fitted inhibition curve with a large enough effect in the signal ratio in the repeat runs, not every such curve was filed as active; the % refers to the signal ratio; further: potency means the concentration at half of the fitted maximal effect). A digest of the protocol: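 Antagonist mode with agonist R5020 at 1 nM final and 16 hr incubation at 37C. Reporter was beta-lactamase driven by UAS in HEK293T (PR-UAS-bla), 2% charcoal-stripped serum; signal from LiveBLAzer FRET substrate, 2 hr at room temperature.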

Experiment [11] can be described thus: qHTS assay to identify small molecule antagonists of the progesterone receptor (PR) signaling pathway - cell viability counter screen (AID 1346798). Further: series mostly up to about 92 µM; nearly all actives have a fitted effect of over 50% in size. Summed up:
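Cytotoxicity read as CellTiter-Glo luminescence (30 min, room temperature) in the same wells as the beta-lactamase readout. HEK293T PR-UAS-bla cells in charcoal-stripped 2% FBS received compound and R5020, then 16 h at 37C, 5% CO2.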

A short description of experiment [12]: qHTS assay to identify small molecule antagonists of the TGF-beta/Smad signaling pathway - cell viability counter screen (AID 1346824). Further: nearly all actives have a fitted effect of over 50% in size. A digest of the protocol:
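SBE-bla HEK 293T cells, incubated overnight, then compound plus 0.25 ng/mL TGF-beta1 (stock added) for 5 hr at 37 C. Viability was read in the same wells by CellTiter-Glo luminescence after 30 min at room temperature.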

Experiment [13] is described as follows: qHTS assay to identify small molecule agonists of the TGF-beta/Smad signaling pathway - cell viability counter screen (AID 1346829). Further: top concentration of the series differs between compounds; nearly all actives have a fitted effect of over 45% in size. Summed up:
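HEK 293T SBE-bla line, 5 hr compound exposure at 37 C, multiplexed CellTiter-Glo viability read by luminescence.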

Experiment [14] can be described thus: qHTS assay to identify small molecule agonists of the TGF-beta/Smad signaling pathway (AID 1346859; active means well fitted activation curve with a large enough effect in the signal ratio in the repeat runs, not every such curve was filed as active; the % refers to the signal ratio; further: series mostly up to about 77 µM). A digest of the protocol:
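Fluorescence (ex 405 nm; em 460 and 530 nm) was read 2 h after LiveBLAzer FRET substrate at RT. The preceding compound treatment of overnight-plated SBE-bla HEK293T cells lasted 5 h at 37 C.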

Experiment [15] in a line: qHTS assay to identify small molecule agonists of the estrogen receptor alpha (ER-alpha) signaling pathway in the presence of an antagonist - cell viability counter screen (AID 1259386).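 Further: series mostly up to about 92 µM; cells exposed to compounds for 22 h at 37 °C before the viability read; nearly all actives have a fitted effect of over 30% in size.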 A digest of the protocol:
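Fluorescent CellTiter-Fluor viability signal from VM7Luc4E2 cells, with the reagent added during the final hour of a 22hr compound exposure at 37C in the presence of 10.0nM ICI-182,780.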

Experiment [16] can be described thus: qHTS assay to identify small molecule agonists of the progesterone receptor (PR) signaling pathway - cell viability counter screen (AID 1346799; calls by dose curve; further: nearly all actives have a fitted effect of over 45% in size). Summed up:
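Cytotoxicity measured by CellTiter-Glo luminescence (30 min, RT) in the same wells as the PR beta-lactamase agonist read. Those HEK293T cells had 16 h compound treatment at 37 C in 2% charcoal-stripped FBS medium.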

Experiment [17] deals with Thyrotropin-releasing hormone receptor (Homo sapiens) (UniProt P34981). Description: qHTS assay to identify small molecule antagonists of the thyrotropin-releasing hormone receptor (TRHR) signaling pathway (AID 1346877; active means well fitted inhibition curve with a large enough effect in the repeat runs, not every such curve was filed as active; further: series mostly up to about 51 µM). Summed up: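 In this cell-based calcium flux format, HEK293 cells expressing TRHR received test compound for 5 min before the agonist TRH (1 nM final). Dye loading lasted 2 h at 37 °C.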
Thyrotropin-releasing hormone receptor (Homo sapiens), sequence (P34981 whole entry, looked up): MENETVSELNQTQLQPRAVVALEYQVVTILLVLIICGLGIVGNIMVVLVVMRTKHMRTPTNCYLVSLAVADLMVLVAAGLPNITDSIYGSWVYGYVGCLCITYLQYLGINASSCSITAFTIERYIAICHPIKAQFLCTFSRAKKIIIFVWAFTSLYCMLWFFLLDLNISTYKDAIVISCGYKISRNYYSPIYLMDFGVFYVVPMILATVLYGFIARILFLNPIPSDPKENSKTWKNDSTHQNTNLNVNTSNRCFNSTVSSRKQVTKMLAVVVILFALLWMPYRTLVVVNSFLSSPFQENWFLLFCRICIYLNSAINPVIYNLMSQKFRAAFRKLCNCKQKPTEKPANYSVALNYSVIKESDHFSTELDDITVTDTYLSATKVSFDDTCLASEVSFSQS

Experiment [18] has the same target. Description: qHTS assay to identify small molecule agonists of the thyrotropin-releasing hormone receptor (TRHR) signaling pathway (AID 1346891; calls by dose curve; further: series mostly up to about 58 µM). Summed up:
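Agonist-mode intracellular calcium readout: kinetic fluorescence over 3 min at 1 s intervals after compound addition to TRHR-HEK293 cells (18 h seeded, 2 h dye-loaded at 37 C). Fifteen concentrations, triplicates.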

The nature of experiment [19]: qHTS assay to identify small molecule agonists of the estrogen receptor beta (ER-beta) signaling pathway - cell viability counter screen (AID 1259380). Further: nearly all actives have a fitted effect of over 30% in size. A digest of the protocol:
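Viability of ER-beta-UAS-bla HEK293T cells was determined by CellTiter-Glo luminescence following 16 hr treatment with test compounds at 37C.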

For experiment [20], the target named is Androgen receptor (Homo sapiens) (UniProt P10275). The experiment in a line: qHTS assay to identify small molecule agonists of the androgen receptor (AR) signaling pathway in the presence of an antagonist (AID 1259381; calls by dose curve; further: nearly all actives have a fitted effect of over 15% in size). Summed up: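 Here, 15-concentration compound series were pin-transferred onto MDA-kb2 MMTV-luciferase cells already dosed with nilutamide (3.0uM final). After 16hr at 37C, ONE-Glo was added and luminescence read 30min later at room temperature.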
Androgen receptor (Homo sapiens), sequence (P10275 whole entry, looked up): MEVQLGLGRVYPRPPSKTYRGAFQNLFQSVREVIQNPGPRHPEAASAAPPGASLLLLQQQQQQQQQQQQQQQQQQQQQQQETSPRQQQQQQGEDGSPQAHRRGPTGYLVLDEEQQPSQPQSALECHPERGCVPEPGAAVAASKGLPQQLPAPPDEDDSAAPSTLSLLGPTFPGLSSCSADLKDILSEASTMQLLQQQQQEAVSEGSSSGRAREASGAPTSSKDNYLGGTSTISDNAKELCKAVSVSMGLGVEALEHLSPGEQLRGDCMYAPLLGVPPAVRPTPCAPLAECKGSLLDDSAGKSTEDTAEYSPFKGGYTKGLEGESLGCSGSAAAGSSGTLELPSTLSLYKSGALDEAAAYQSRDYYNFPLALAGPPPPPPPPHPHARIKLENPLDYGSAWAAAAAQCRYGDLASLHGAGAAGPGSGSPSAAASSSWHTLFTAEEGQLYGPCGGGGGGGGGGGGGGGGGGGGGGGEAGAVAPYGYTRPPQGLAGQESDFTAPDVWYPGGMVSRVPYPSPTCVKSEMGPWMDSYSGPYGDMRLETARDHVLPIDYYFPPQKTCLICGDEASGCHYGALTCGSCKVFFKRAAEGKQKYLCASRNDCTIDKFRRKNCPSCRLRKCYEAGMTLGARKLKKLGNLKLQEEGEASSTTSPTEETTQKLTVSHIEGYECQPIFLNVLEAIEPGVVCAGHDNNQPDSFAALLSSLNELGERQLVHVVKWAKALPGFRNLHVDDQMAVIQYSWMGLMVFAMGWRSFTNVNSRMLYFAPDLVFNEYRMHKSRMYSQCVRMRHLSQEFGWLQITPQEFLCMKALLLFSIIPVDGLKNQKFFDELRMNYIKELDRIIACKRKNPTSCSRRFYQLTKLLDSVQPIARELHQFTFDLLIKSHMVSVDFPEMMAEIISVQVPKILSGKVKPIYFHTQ
On the % scale 0 is the no-effect control and ±100 the full control effect.

Progesterone receptor (Homo sapiens), sequence (P06401 whole entry, looked up): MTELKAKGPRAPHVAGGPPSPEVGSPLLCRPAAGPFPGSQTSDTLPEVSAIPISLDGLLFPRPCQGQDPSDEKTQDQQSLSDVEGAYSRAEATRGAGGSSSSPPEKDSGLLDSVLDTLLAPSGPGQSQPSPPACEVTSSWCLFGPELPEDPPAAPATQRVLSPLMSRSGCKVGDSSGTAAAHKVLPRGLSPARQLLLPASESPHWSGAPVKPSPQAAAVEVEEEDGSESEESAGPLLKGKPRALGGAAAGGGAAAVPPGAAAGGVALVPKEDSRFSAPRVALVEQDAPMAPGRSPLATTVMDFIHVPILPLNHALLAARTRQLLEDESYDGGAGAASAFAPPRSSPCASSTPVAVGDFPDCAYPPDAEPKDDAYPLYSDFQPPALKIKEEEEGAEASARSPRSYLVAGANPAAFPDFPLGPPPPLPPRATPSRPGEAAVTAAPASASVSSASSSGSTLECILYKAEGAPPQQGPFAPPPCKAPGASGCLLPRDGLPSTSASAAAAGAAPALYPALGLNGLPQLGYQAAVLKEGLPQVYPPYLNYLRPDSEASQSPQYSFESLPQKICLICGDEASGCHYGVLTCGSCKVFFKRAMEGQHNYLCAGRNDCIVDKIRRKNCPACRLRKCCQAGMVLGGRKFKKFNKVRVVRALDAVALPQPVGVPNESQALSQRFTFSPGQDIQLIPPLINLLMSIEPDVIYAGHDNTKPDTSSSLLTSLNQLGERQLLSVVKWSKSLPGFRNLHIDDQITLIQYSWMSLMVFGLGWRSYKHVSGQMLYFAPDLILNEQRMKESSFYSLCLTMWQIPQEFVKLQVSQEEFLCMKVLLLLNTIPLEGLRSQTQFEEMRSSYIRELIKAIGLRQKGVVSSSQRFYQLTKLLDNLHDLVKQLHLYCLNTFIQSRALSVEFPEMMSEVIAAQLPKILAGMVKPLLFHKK
Estrogen receptor beta (Homo sapiens), sequence (Q92731 whole entry, looked up): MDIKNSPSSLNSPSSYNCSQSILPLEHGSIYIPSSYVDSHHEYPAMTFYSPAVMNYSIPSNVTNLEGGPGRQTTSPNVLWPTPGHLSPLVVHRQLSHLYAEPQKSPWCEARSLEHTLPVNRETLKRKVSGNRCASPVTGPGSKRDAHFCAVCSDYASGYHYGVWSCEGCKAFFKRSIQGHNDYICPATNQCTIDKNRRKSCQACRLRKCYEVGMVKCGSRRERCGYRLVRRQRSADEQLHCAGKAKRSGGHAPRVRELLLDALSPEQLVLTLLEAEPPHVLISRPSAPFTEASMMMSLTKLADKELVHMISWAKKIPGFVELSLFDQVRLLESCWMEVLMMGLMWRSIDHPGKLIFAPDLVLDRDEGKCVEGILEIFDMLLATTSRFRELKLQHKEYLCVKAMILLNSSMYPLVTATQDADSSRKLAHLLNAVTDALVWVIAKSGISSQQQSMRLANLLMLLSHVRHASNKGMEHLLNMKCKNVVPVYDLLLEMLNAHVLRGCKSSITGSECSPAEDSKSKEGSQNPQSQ

Take `Oc1cc(O)c(Cl)cc1Cl`: the Potency entry in experiment [1], in [2], in experiment [3], in experiment [4], in [5] and in [6] was “inactive” throughout. Further, the Potency entry in experiment [8], in [9] and in [11] was “inactive” throughout. Besides, the outcome in [7], in experiment [12], in experiment [13] and in experiment [14] was inactive. Further, the Potency in [10] is 49.7 µM (active).

Consider `CC1CN(c2cc3c(cc2F)c(=O)c(C(=O)O)cn3-c2ccc(F)cc2F)CCN1` (stereo unspecified), for which the activity change, negative = inhibition in experiment [1] is 30.3% [at 8.39 µM] (inactive); in experiment [10] it was 4.51% [at 8.39 µM] (inactive). The activation in experiment [2] was -1.89% [at 8.39 µM] (inactive); in experiment [6] it was 0.293% [at 8.39 µM] (inactive); in experiment [9], -0.275% [at 8.39 µM] (inactive); in [14], -2.82% [at 6.97 µM] (inactive); in experiment [18] it was 0% [at 5.23 µM] (inactive). In addition, the results for the activity, negative = inhibition in experiment [3] and in experiment [17] were 1.81% [at 8.39 µM] (inactive) and 2.02% [at 4.65 µM] (inactive), respectively. Moreover, the activity change, negative = cytotoxicity in experiment [4] is 0.826% [at 8.39 µM] (inactive); in experiment [5], 1.64% [at 8.39 µM] (inactive); in experiment [15], -5.19% [at 8.39 µM] (inactive); in [11], 0.324% [at 8.39 µM] (inactive); in [16] it was -0.292% [at 8.39 µM] (inactive); in [13] it was 5.65% [at 6.97 µM] (inactive). The viability change, negative = cytotoxic in experiment [12] is -5.24% [at 6.97 µM] (inactive).

With `Cc1oncc1C(=O)Nc1ccc(C(F)(F)F)cc1`, the Potency in experiment [1] was 27.3 µM (active) and inactive; in experiment [6] it was 3.06 µM (active) and inactive; in experiment [10], 61.1 µM (active). Further, the Potency result in experiment [2], in [4], in [19], in experiment [5], in [8] and in [15] was “inactive” in each case. Besides, the Potency entry in experiment [9], in experiment [11] and in experiment [16] was “inactive” throughout. The molecule was classed as inactive in [7], in experiment [12], in experiment [13] and in experiment [14].

For the molecule `COC(=O)c1cc(Cl)ccc1NS(=O)(=O)C(F)(F)F`, the Potency result in experiment [1], in experiment [2], in experiment [4], in [19], in [20] and in [5] was “inactive” in each case. The Potency entry in experiment [8], in [9], in experiment [10], in [11], in experiment [16] and in experiment [18] was “inactive” each time. Besides, the result in experiment [7], in experiment [12], in experiment [13], in experiment [14] and in experiment [17] was inactive.

Regarding `CC(=O)[C@H]1CC[C@H]2[C@@H]3C=CC4=CC(=O)CC[C@@]4(C)[C@@H]3CC[C@]12C`, the Potency in experiment [1] was 11.9 µM (active). Moreover, the Potency result in experiment [2], in experiment [4], in [19], in [5], in [6] and in experiment [8] was “inactive” each time. For the same molecule, the Potency entry in experiment [15], in [10], in experiment [16] and in experiment [18] was “inactive” in each case. The call in [7], in [12], in experiment [13], in experiment [14] and in experiment [17] was inactive.

For the molecule `CO[C@@]12[C@H](COC(N)=O)C3=C(C(=O)C(C)=C(N)C3=O)N1C[C@@H]1N[C@@H]12`, the Potency in experiment [1] was 0.298 µM (active); in experiment [3], 18.8 µM (active). For the same molecule, the Potency result in experiment [2], in [4], in experiment [19], in experiment [5], in [9] and in experiment [11] was “inactive” in each case. Besides, the outcome in experiment [12], in [13] and in experiment [14] was inactive.

For the molecule `CC(C)(O)c1ccccc1CC[C@@H](SCC1(CC(=O)O)CC1)c1cccc(/C=C/c2ccc3ccc(Cl)cc3n2)c1`, the Potency result in [1], in experiment [2], in [3], in experiment [4], in [20] and in experiment [5] was “inactive” each time. For the same molecule, the Potency entry in experiment [6], in experiment [8], in experiment [15], in [9], in experiment [10] and in [11] was “inactive” in each case. In addition, the Potency entry in [18] was “inactive”. Further, the result in experiment [7], in experiment [12], in experiment [13], in [14] and in [17] was inactive.

For the molecule `COCCOC`, the Potency in [1] was 4.13 µM (active). Moreover, the Potency result in experiment [2], in [3], in experiment [5], in experiment [15], in experiment [10] and in experiment [11] was “inactive” in each case. The Potency entry in experiment [18] is “inactive”. Further, the molecule was called inactive in experiment [7], in [12], in experiment [13], in experiment [14] and in experiment [17].
